Reference: PubChem BioAssay
Active and inactive are the calls of the source. No rule for the calls is given here.

What follows are compounds tested against Lethal factor (Bacillus anthracis) (UniProt P15917) (assay: Lethal factor protease inhibitors, Bacillus anthracis, multiplex microsphere cleavage assay, validation set (AID 588461)). Conditions: flow cytometry, at 10 µM, active compounds read high.
Chain of Lethal factor (Bacillus anthracis) (P15917 whole entry, looked up): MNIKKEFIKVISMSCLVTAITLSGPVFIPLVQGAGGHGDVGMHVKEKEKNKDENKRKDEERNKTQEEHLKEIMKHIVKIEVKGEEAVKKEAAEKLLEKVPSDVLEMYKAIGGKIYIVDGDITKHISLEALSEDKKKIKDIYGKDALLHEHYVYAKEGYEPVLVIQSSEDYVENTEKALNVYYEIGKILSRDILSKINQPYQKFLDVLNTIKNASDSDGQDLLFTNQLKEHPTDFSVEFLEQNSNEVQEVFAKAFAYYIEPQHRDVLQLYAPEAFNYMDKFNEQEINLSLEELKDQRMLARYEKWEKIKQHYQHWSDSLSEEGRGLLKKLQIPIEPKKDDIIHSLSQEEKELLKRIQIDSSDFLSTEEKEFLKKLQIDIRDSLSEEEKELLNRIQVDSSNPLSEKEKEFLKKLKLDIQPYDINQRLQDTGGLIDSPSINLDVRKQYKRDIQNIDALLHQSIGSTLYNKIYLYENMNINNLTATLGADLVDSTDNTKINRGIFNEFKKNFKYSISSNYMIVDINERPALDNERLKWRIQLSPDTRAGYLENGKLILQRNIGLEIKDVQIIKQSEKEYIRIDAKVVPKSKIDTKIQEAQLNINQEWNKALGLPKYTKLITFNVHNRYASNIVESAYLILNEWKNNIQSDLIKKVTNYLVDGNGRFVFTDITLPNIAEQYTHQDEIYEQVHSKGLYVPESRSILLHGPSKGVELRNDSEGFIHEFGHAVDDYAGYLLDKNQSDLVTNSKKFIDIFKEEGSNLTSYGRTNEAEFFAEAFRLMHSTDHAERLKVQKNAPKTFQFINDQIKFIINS

| SMILES | inhibition |
| --- | --- |
| O=C(NCCc1cccc(F)c1)[C@@H]1CSC2c3ccccc3C(=O)N21 (stereo partly drawn) | 0.6% (inactive) |
| Nc1c(C(=O)c2ccccc2)oc2ccccc12 | -7.3% (inactive) |
| CCCCOn1c(C)c(C(C)=O)c2c3no[n+]([O-])c3ccc21 | -1.9% (inactive) |
| CC12CCC(C(=O)N(CCC#N)CCC#N)(CC1=O)C2(C)C (stereo not drawn) | 1.5% (inactive) |
| CN(C(=O)C(Cl)Cl)c1ccc(OC(=O)c2ccco2)cc1 | -0.8% (inactive) |
| COC(=O)c1[nH]c2ccc(F)cc2c1NC(=O)C1=COCCO1 | -4.9% (inactive) |
| Cc1ccc(-c2nnc(-c3ccc4c(c3)OCO4)o2)cc1 | -8% (inactive) |
| CC1(C)NC(C(=O)O)Cc2c1[nH]c1ccccc21 (stereo not drawn) | -2.8% (inactive) |
| Cc1ccc(CSCC(=O)N2CCCC2)cc1 | 0% (inactive) |
| C[N+]12CCCCC1C(COC(=O)c1ccc3c(c1)OCO3)CCC2 (stereo not drawn) | -0.7% (inactive) |
| CN(C)[C@@H]1C(=O)C(C(=O)NCN2CCCC2)=C(O)[C@@]2(O)C(=O)C3=C(O)c4c(O)cccc4[C@@](C)(O)C3CC12 (stereo partly drawn) | -8.3% (inactive) |
| COc1ccc(CCNC(=O)c2ccc(Cl)cc2)cc1OC | -4.6% (inactive) |
| NC(=O)c1ncn([C@@H]2O[C@H](CO)[C@@H](O)[C@H]2O)c1O | -13.3% (inactive) |
| COc1ccc(C(=O)[C@H]2[C@H]3C(=O)N(c4ccccc4)C(=O)[C@H]3C3C=CC=NN32)cc1 (stereo partly drawn) | -5.1% (inactive) |
| O=C(O)/C=C/c1cnc[nH]1 | -0.5% (inactive) |
| COc1cc(CC(=O)NCCc2ccc(S(N)(=O)=O)cc2)cc(OC)c1OC | 6.5% (inactive) |
| COc1ccc(CC(=O)N2CC3(C)CC2CC(C)(C)C3)cc1OC (stereo not drawn) | -0.4% (inactive) |
| CC12CCCCN1CCCc1c2[nH]c2ccccc12 (stereo not drawn) | -11.1% (inactive) |
| COc1ccc2cc(-c3nc4ccccc4n3C)c(=O)oc2c1 | 1% (inactive) |
| c1ccc(CNc2ncnc3nc[nH]c23)cc1 | -4.8% (inactive) |
| CCCC(=O)O[C@]1(C(=O)COC(C)=O)CC[C@H]2[C@@H]3C[C@H](F)C4=CC(=O)C=C[C@]4(C)[C@@]3(F)[C@@H](O)C[C@@]21C | -0.6% (inactive) |
| Cc1ccc2nc(C)c3c(c2c1)OC(C(C)(Cl)Br)C3 (stereo not drawn) | 3.2% (inactive) |
| CC1(C)C2CCC1(C)C(OCC[N+](C)(C)CC(=O)OC1CCCCC1)C2 (stereo not drawn) | -1.9% (inactive) |
